This is an account of results in PubChem BioAssay (NCI).

Holding throughout (assay): NCI-60 one-dose screen, 48 h (100 = growth as untreated, 0 = no growth, -100 = all killed)
What all share (details): 10 µM unless noted

The subject of assay [1] is K-562 leukemia.
Assay [2] concerns MALME-3M melanoma.
The subject of assay [3] is MDA-MB-231 breast.
The subject of assay [4] is RXF 393 renal.
The subject of assay [5] is SF-268 CNS.
In assay [6] the test system is SF-295 CNS.
Assay [7] relates to SF-539 CNS.
The subject of assay [8] is UACC-257 melanoma.
Assay [9] relates to M14 melanoma.
In assay [10] the test system is HCT-15 colon.
The subject of assay [11] is HT29 colon.
The test system of assay [12] is SNB-75 CNS.
The subject of assay [13] is SNB-19 CNS.
Assay [14] deals with PC-3 prostate.
Assay [15] deals with SK-MEL-5 melanoma.
For assay [16], the system named is UACC-62 melanoma.
In assay [17] the test system is LOX IMVI melanoma.
Assay [18] relates to SK-MEL-28 melanoma.
For assay [19], the system named is SK-MEL-2 melanoma.
Assay [20] concerns U251 CNS.

About 83,000 compounds went through this panel and 20% of them were active in at least one assay; those are over-represented in the sample as a whole.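 The endpoint reported here, percent growth, reads 100 for growth as untreated, 0 for no net growth and -100 for all cells dead.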 A number with no mark means an inactive call. Active and inactive are the calls of the source. How the source made its calls: active means growth percent below 10; inactive means the rest.

As for `CN(C)CCCNc1c2ccccc2nc2c1oc1ccc(Cl)cc12`, the growth in [1] was -1.57% (active); in assay [2], 30.7%; in assay [3], -31.7% (active); in [4] it was -65.8% (active); in [5], 40.9%; in [6] it was 24.6%. Moreover, the growth in assay [7] was 18.3%; in assay [8] it was 49.9%; in assay [9], 27%; in assay [10], -31.1% (active); in assay [11], -34% (active); in [12], 37.5%. Further, the growth was 43.3% in [13]; 47.2% in [14]; 47.9% in [15]; 52.1% in assay [16]; -86.5% (active) in assay [17]; 43.8% in assay [18]. The growth in assay [19] was 70.8%.

Consider `O=C1Nc2cc(Cl)ccc2/C1=C\c1ccc(OCc2ccc(Br)cc2F)cc1`, for which the growth in assay [1] is 3.55% (active); in [2] it was -66.9% (active); in assay [3], -2.27% (active); in [4] it was -67.3% (active); in [5], -11.9% (active); in assay [6] it was -83.2% (active). Besides, the growth in assay [7] is -87.9% (active); in [8], 8.13% (active); in assay [9], -43.9% (active); in assay [10], 6.12% (active); in assay [11], 0.627% (active); in assay [12], -72.8% (active). Also, the growth in assay [13] is -41.3% (active); in assay [14], -57.1% (active); in [15] it was -12.1% (active); in assay [16] it was -74.3% (active); in assay [17], -92.8% (active); in assay [19], -42.8% (active).

For the compound `CCOC(=O)c1c(NC(=O)c2cccc(C(F)(F)F)c2)sc2cc(O)ccc12`, the growth in assay [1] was 97.3%; in assay [2], 92.4%; in assay [3], 87.1%; in [4], 113%; in assay [5], 96.9%; in [6], 102%. In addition, the growth in [7] was 89.7%; in [8], 108%; in assay [9], 101%; in assay [10] it was 92.8%; in [11] it was 105%; in assay [12], 73.4%. The growth in [13] was 96%; in assay [20], 98.9%; in [14], 94.8%; in [16] it was 97.9%; in [19] it was 100%.

For `CS(=O)(=O)c1ccc(-c2nc3ccccn3c2C=Nc2ccc(Cl)cc2)cc1`, the growth in [1] was 23.6%; in [2], 93.6%; in assay [3] it was 85.5%; in assay [4], 105%; in assay [5] it was 75.4%; in [6], 87.9%. For the same compound, the growth in [7] is 84.1%; in assay [8], 88.4%; in assay [9] it was 43.8%; in [10], 34.3%; in assay [11] it was 75.7%; in [12] it was 77.9%. In addition, the growth is 89.1% in assay [13]; 57.8% in [14]; 68.6% in assay [15]; 24.5% in assay [16]; 74.3% in assay [18]; 107% in assay [19].

Regarding `Cc1c(Nc2nnc(SCC(=O)Nc3sc4c(c3C#N)CCCC4)s2)c(=O)n(-c2ccccc2)n1C`, the growth was 93.5% in assay [1]; 119% in assay [2]; 98.4% in [3]; 118% in assay [4]; 103% in assay [5]; 107% in [6]. The growth was 102% in [7]; 116% in [8]; 103% in assay [9]; 103% in assay [10]; 117% in assay [11]; 100% in assay [13]. In addition, the growth in assay [20] is 102%; in assay [14], 101%; in [15], 102%; in assay [16] it was 92.9%; in assay [17], 88.7%; in [18], 107%. The growth in [19] is 106%.

Turning to `COc1ccc(CNS(=O)(=O)/N=C2\NC(=O)NC2=C(Cl)Cl)cc1`, the growth in [1] is 13%; in assay [2] it was 76%; in [3], 22.1%; in [4], 39.6%; in assay [5], 59.6%; in assay [6] it was -22.9% (active). For the same compound, the growth in assay [7] is -6.36% (active); in assay [8], 54.4%; in [9], 25.2%; in assay [10] it was 56.1%; in [11] it was 8.17% (active); in assay [12] it was -23.1% (active). Besides, the growth in [13] is 30%; in assay [20], 14.8%; in [14], 28%; in assay [16] it was 27.4%; in assay [18], 48.7%; in assay [19] it was 29.1%.

For `Nc1c(C(=O)Nc2ccc(C(F)(F)F)cc2)sc2nc(-c3cnccn3)cc(-c3cccs3)c12`, the growth in assay [1] was 35.5%; in assay [2], 89%; in assay [3], 66.2%; in [4] it was 25.5%; in assay [5], 78.6%; in assay [6] it was 78.7%. Moreover, the growth in assay [7] is -54.1% (active); in assay [8] it was 95.8%; in [9] it was 49.4%; in assay [10], 78.6%; in assay [11], 95%; in assay [12], 34.2%. For the same compound, the growth in assay [13] was 52.2%; in assay [14] it was 42.2%; in assay [15] it was 90.1%; in assay [16], 84.6%; in [18], 89.8%; in assay [19] it was 101%.

Take `CSc1ccc2c(c1)N(C(=O)/C(C#N)=C/c1c[nH]c3ccccc13)c1ccccc1S2`: the growth was 16.4% in [1]; 55.7% in [2]; 53.2% in [3]; 38.8% in assay [4]; 55.8% in assay [5]; 15% in assay [6]. Besides, the growth in [7] was 7.54% (active); in [8], 57%; in [9] it was 29.5%; in assay [10] it was 27.3%; in assay [11], 12.2%; in [12], 8.61% (active). Further, the growth in [13] is 41%; in assay [20] it was 42.1%; in [14] it was 28.8%; in assay [16], 41.8%; in assay [18] it was 58.5%; in [19], 35.6%.

In the case of `CCCC(=O)NC(c1cccc(N(C)C)c1)c1cc(C)c2cccnc2c1O` (stereo not drawn), the growth in [1] is 35.3%; in [2], 79.8%; in [3] it was 48.2%; in assay [4] it was 82.1%; in [5], 55.1%; in assay [6], 42.3%. The growth in [7] is 53.9%; in [8], 90.6%; in assay [9], 49.3%; in [10], 24.9%; in assay [11], 91.6%; in assay [12], 76.8%. Also, the growth in [13] was 69.3%; in assay [14], 50.1%; in assay [15], 62.7%; in assay [16] it was 46.1%; in assay [18] it was 77.1%; in [19] it was 89.9%.
